The structures appear in SMILES notation. The whole screen tested about 16,000 compounds, of which about 2,600 (16%) were called active. Roughly 20% stayed inconclusive and do not appear here. A selection follows. Values without a mark were called inactive. Calls follow the shape of the dose curve; as a rule, active = well fitted curve in the direction sought with a large enough effect; inconclusive = small, poorly fitted or top-dose-only effect, or effect the other way; inactive = no such curve, though single readings can be large or run the other way.
% is scaled to controls: 0 for no effect and ±100 for the full control effect.

The target of the assay is Cytochrome P450 2D6 (Homo sapiens) (UniProt P10635). The assay is described as follows: Cytochrome panel assay with activity outcomes. As to conditions: recombinant CYP, pro-luciferin dealkylation, luminescence, p450-cyp2d6; series mostly up to 57.1 µM; activity, negative = inhibition: at the top concentration.
Cytochrome P450 2D6 (Homo sapiens), sequence (P10635 whole entry, looked up): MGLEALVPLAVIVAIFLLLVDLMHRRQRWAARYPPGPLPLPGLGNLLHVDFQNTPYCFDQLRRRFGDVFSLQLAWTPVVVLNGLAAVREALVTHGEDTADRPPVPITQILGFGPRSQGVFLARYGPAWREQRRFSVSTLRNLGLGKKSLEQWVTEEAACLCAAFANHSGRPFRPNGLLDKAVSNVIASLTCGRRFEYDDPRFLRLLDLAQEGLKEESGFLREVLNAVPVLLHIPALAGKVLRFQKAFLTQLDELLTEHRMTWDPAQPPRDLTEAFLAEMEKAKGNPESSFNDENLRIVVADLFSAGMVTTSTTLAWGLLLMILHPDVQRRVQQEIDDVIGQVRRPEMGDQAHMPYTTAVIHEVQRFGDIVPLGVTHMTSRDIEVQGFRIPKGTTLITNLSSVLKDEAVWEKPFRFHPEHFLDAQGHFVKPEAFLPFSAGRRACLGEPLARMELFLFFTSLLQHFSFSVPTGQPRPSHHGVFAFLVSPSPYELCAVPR
As to `CCOC(=O)c1c(C)oc2c1c(C=NC1CCS(=O)(=O)C1)c(O)c1ccccc12` (configuration not stated), the “activity, negative = inhibition” value was 16%.

Take `OCCSCc1cc(Cl)cc(Cl)c1O`: the activity, negative = inhibition was -5.19% [at 11.4 µM].

With `C[C@@H](CSC(=N)N)C(N)=O`, the activity, negative = inhibition was 4.14% [at 11.4 µM].

Take `CNC(=O)c1cc2c(cn1)[nH]c1ccccc12`: the “activity, negative = inhibition” value was -7.85%.

As to `Cc1ccc2c(c1)C1(SCCS1)C(=O)N2`, the “activity, negative = inhibition” value is -11.7%. On to `Cc1cnc(CNc2cc(-c3ccccc3C(F)(F)F)ncn2)cn1`, for which the “activity, negative = inhibition” value was 3.41%.

As to `CCOC(=O)c1c(NC(=O)CSc2nnc(C)s2)sc2c1CCCCC2`, the concentration at half-maximal activity (AC50) is 7940 nM (active).

Turning to `Cc1ccc(-n2nc(C)c3c2OC(N)=C(C#N)C3c2ccco2)cc1` (configuration not stated), the “activity, negative = inhibition” value is -22.5%.

Regarding `Cc1cc(C)n(-c2nc(NC(C)C)nc(NC(C)C)n2)n1`, the “activity, negative = inhibition” value is 1.57%.

As to `Brc1[nH]nc2ccccc12`, the “activity, negative = inhibition” value was -8.31%.

With `CC(C)[C@H](CO)Nc1nc(Nc2ccc(C(=O)O)c(Cl)c2)c2ncn(C(C)C)c2n1`, the “activity, negative = inhibition” value was 2.31%.

As to `c1ccc(NCCSc2nc3ccccc3s2)cc1`, the “activity, negative = inhibition” value is 1.99% [at 11.4 µM].

By AC50 is commonly meant the concentration at which the activity in the assay is half-maximal.

`CCOc1c2ccc(C(=O)NC3CCCc4ccccc43)cc2nn1C` (configuration not stated): the AC50 was 7940 nM (active).

As for `Cc1ccc(-c2nn(C)c(=O)c3ccccc23)cc1CNC(=O)Cn1nc(-c2ccccc2)c2ccccc2c1=O`, the “activity, negative = inhibition” value was -9.89%.

Turning to `COc1ncc2nc(-c3cn(C)c4ccccc34)c(=O)n(C)c2n1`, the “activity, negative = inhibition” value is 3.38%.

On to `O=C(/C(=C/c1ccc(Cl)cc1)c1nc2ccccc2[nH]1)c1ccccc1`, for which the “activity, negative = inhibition” value was -29%.

On to `CCN(CC)Cc1c(O)c(Cl)cc2c3c(c(=O)oc12)CCCC3`, for which the AC50 is 2510 nM (active).

For the compound `Cc1ccc(NC2=NC(c3ccccc3)n3c(nc(C)cc3=O)N2)c(C)c1` (configuration not stated), the “activity, negative = inhibition” value is -17.2%.

For `COc1ccc(NC(=O)N2CCC3(CC2)CCN(C(=O)c2ccco2)CC3)cc1`, the “activity, negative = inhibition” value was 0.478%.

`COC(=O)[C@@]1(Cc2ccc(F)cc2)[C@H]2c3cc(C(=O)N4CCCC4)n(Cc4ccc(Cl)c(C(F)(F)F)c4)c3C[C@H]2CN1C(=O)c1ccccc1`: the “activity, negative = inhibition” value was 5.7%.

Consider `CN(C)Cc1ccccc1-c1nccc(NC2CC2)n1`, for which the AC50 is 631 nM (active).

Take `CC(C)Cc1nc(N2CCN(C(=O)c3ccccc3)CC2)c(C#N)c2c1CCC2`: the “activity, negative = inhibition” value was -29.2%.

As for `CNc1ccnc(-c2ccccc2CN(C)C)n1`, the AC50 is 39.8 nM (active).

For the compound `CN(CCO)Cc1ncccc1O`, the activity, negative = inhibition is -1.69% [at 11.4 µM].

Consider `Cc1oc(-c2ccccc2Cl)nc1CSCC(=O)NC1CC1`, for which the “activity, negative = inhibition” value is -21.5%.

Consider `CC(C)[C@@H]1NC(=O)[C@H](CCCCN)NC(=O)[C@H](Cc2c[nH]c3ccccc23)NC(=O)[C@H](Cc2ccc(O)cc2)NC(=O)[C@H](C)N(C)C(=O)[C@H](Cc2ccccc2)NC1=O`, for which the “activity, negative = inhibition” value is 2.29%.

In the case of `CN(C)CCNC(=O)c1cc(Br)ccc1Cl`, the “activity, negative = inhibition” value is -18.4%.

For `COc1ccc(C(=O)Nc2ccc(Cl)cc2C(=O)NCCN2CCOCC2)cc1`, the AC50 is 1260 nM (active).

On to `COc1ccc(O[C@H]2C=C[C@@H](c3ccccc3)O[C@H]2COC(=O)CC/C(C)=N\O[C@@H](C)c2cc(-c3c(C)cc(C)cc3C)no2)cc1`, for which the activity, negative = inhibition was -7.29% [at 11.4 µM].

In the case of `C[C@]1(C2CCCC2)Cc2cc(OCC(=O)O)c(Cl)c(Cl)c2C1=O`, the “activity, negative = inhibition” value was 6.24%.

On to `COc1ccc2[nH]cc(CCNc3ncncc3-c3cccnc3)c2c1`, for which the AC50 is 12600 nM (active).

Take `Cc1cc(NC(=O)C2CCCCC2)nc2c1c(=O)oc1ccccc12`: the AC50 is 20000 nM (active).

For the compound `CC(C)(O)c1cn(-c2nonc2N)nn1`, the “activity, negative = inhibition” value is 10.6%.

Turning to `C=C(C)[C@H]1CC=C(C)/C(=N/NC(=O)CNc2ccccc2OC)C1`, the “activity, negative = inhibition” value was -13%.

On to `O=C(Cn1cnc2ccccc2c1=O)Nc1nnc(SCc2ccccc2)s1`, for which the “activity, negative = inhibition” value is -15.3%.

With `CCNc1nc(NCC)nc(N(C)N)n1`, the “activity, negative = inhibition” value is -24.1%.

On to `COc1ccc(OC)c(NC(=O)C(CC(=O)O)NCc2ccco2)c1` (configuration not stated), for which the “activity, negative = inhibition” value was 10.1%.

For the compound `Cc1ccc(-n2c(C)nnc2SCC(=O)N2CCc3ccccc3C2)cc1C`, the “activity, negative = inhibition” value was 0.438%.

As for `O=C(Nc1ncc(Cc2cccc(Cl)c2)s1)C1=NCCN1`, the “activity, negative = inhibition” value was -16.7%.

`COc1ccc(-c2nc3cnc(OC)nc3n(C)c2=O)cc1`: the “activity, negative = inhibition” value is -0.979%.

Consider `CCCOc1ccc(C(=O)CCNc2ccc(C)c(Cl)c2)cc1`, for which the “activity, negative = inhibition” value was -13.7%.

Turning to `Cc1ccc(S(=O)(=O)N(C)c2cc(S(=O)(=O)N3CCC(C)CC3)c(C)cc2C)cc1`, the “activity, negative = inhibition” value is -26.8%.

For `Cn1c(=O)c2[nH]c(-c3ccccc3)nc2n(C)c1=O`, the “activity, negative = inhibition” value was 7.89%.

Consider `Cc1ccccc1-c1nccc(NCc2cccnc2)n1`, for which the AC50 was 20000 nM (active).

Turning to `Cc1nnc(-c2cnn(-c3ccccc3)c2N)n1Cc1ccccc1`, the “activity, negative = inhibition” value was 1.53%.

With `COCCNC(=O)CSc1ncnc2sccc12`, the “activity, negative = inhibition” value was 13.7%.

For `O=C(CN(C(=O)CSc1nc2ccccc2o1)c1cccc(F)c1)NC1CCCCC1`, the AC50 was 12600 nM (active).

With `CCOc1ccc(-c2cc(CCCC(=O)Nc3cc(OC)ccc3OC)no2)cc1`, the “activity, negative = inhibition” value was -13.6%.

On to `COc1ccc(-n2c(=O)c(C)nc3cnc(N4CCNCC4)nc32)cc1`, for which the “activity, negative = inhibition” value was -4.6%.

In the case of `CC(=O)Nc1ccnc(-c2cccnc2)n1`, the “activity, negative = inhibition” value was -2.93%.

With `CCC(CC)C(=O)Nc1cccc(/C(C)=N/NC(=O)c2c(Br)cnn2C)c1`, the “activity, negative = inhibition” value is -6.99%.

Take `COc1ccc(OC)c(NC(=O)c2cc3n(n2)C(C(F)(F)F)CC(c2ccc4c(c2)OCO4)N3)c1` (configuration not stated): the “activity, negative = inhibition” value was 14.3%.

As to `COc1cccc(Cn2c(=O)c(-c3cccs3)nc3cnc(N(C)C)nc32)c1`, the “activity, negative = inhibition” value is -4.4%.

Take `CCCCN=C1N/C(=C\c2ccco2)C(=O)N1c1ccccc1`: the “activity, negative = inhibition” value is -29.6%.

Take `C[C@@H](C(=O)Cc1ccc2ccccc2c1)[C@@H]1C[C@@]1(C)[C@@H](NP(=O)(c1ccccc1)c1ccccc1)c1ccccc1`: the “activity, negative = inhibition” value is 6.45%.

Turning to `O=C(O)CNC(=O)c1ccccc1O`, the activity, negative = inhibition was 7.44% [at 11.4 µM].

As to `CC[C@H]1C2=C3C(CC[C@H]4C(OCc5ccc(F)cc5C(F)(F)F)OC[C@](C)([C@@H]34)N(C(=O)OC(C)(C)C)C2)C2COC(=O)OCC21` (some centres not stated), the “activity, negative = inhibition” value is -12.1%.

Consider `Cn1c(=O)c2c(nc(Cc3ccccc3)n2CC(=O)O)n(C)c1=O`, for which the activity, negative = inhibition is 3.84% [at 11.4 µM].

Turning to `CC(C)NC(=O)CC(=O)N/N=C/c1ccc(F)cc1`, the “activity, negative = inhibition” value was -0.0465%.

With `CC(=O)NCCNc1ccnc(-c2ccccc2C(F)(F)F)n1`, the “activity, negative = inhibition” value is -6.01%.

As for `CCOc1ccc(-c2nn(-c3ccccc3)cc2/C=C2\SC(N)=NC2=O)cc1C`, the “activity, negative = inhibition” value is -9.88%.

In the case of `CCc1c(C)c2c(C)[nH]nc2oc1=O`, the “activity, negative = inhibition” value was -6.95%.

With `COc1ccc(CNc2ncnc3ccc(-c4ccccc4OC)cc23)c(OC)c1`, the “activity, negative = inhibition” value is -15.8%.

Regarding `O=C(NCc1ccccc1)C(c1ccc(F)cc1)N(Cc1ccco1)C(=O)c1ccccn1` (configuration not stated), the “activity, negative = inhibition” value is -23.4%.

Regarding `COc1cccc(Nc2ncc3ncc(=O)n(C)c3n2)c1`, the “activity, negative = inhibition” value was -4.79%.

With `O=C(CN1C(=O)C2C3C=CC(C3)C2C1=O)Nc1ccc(C(=O)O)cc1` (configuration not stated), the “activity, negative = inhibition” value is 1.81%.

In the case of `O=C(O)[C@@H](O)[C@@H](O)[C@@H](O[C@H]1O[C@@H](CO)[C@@H](O)[C@@H](O)[C@@H]1O)[C@@H](O)CO`, the activity, negative = inhibition is 0.496% [at 25.6 µM].

The values above are taken from PubChem BioAssay AID1851 (National Center for Advancing Translational Sciences (NCATS), 2009).
